Records with an inconclusive call do not appear. Calls of active or inactive are those of the source. Unless noted, the call rests on the fitted dose curve; in most records, active means well fitted curve in either direction with a large enough effect (not every such curve was filed as active); inconclusive means small, poorly fitted or top-dose-only effect, or another doubt; inactive means flat fitted curve, though single readings scatter.

Here are results for 7 compounds from PubChem BioAssay (NCATS).

The nature of assay [1]: AP1 Signaling Pathway (AID 357).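 Further: ME-180 reporter cells stimulated with EGF at its EC50 level; on the % scale 0 is the no-effect control and ±100 the full control effect.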 The essentials:
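In this screen, ME-180 cells in Opti-MEM with 0.5% dialyzed FBS received EC50 EGF and compound titrations for 5 h. AP-1 reporter beta-lactamase was detected via CCF4 ratio, giving AC50 for positive and negative modulators.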

In assay [2] the target is Cytochrome P450 1A2 (Homo sapiens) (UniProt P05177). The experiment in a line: p450-cyp1a2 (AID 410; calls by dose curve; further: potency means the concentration at half of the fitted maximal effect;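 on activity change, negative = inhibition: -100% = full effect of reference inhibitor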). Put shortly: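 Luminescent readout of luciferin formed from Luciferin-ME by human CYP1A2; data normalized against complete inhibition by 57 uM furafylline. Enzyme 20nM, substrate 100uM at Km, 100mM KPO4 buffer, 60 min reaction at room temperature.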
A short description of assay [3]: NFAT Signaling Pathway (AID 444).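 Further: carbachol stimulus at about its EC50 of 1 µM final; on the % scale 0 is the no-effect control and ±100 the full control effect.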 To be noted: Jurkat NFAT-bla M1, carbachol, beta-lactamase ratio, 5 h; at 17.2 µM (top of the series) unless noted. The essentials:
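Jurkat cells carrying an NFAT-driven β-lactamase reporter and co-transfected muscarinic M1 receptor were treated with compound plus carbachol (1 uM final, an EC50 level) for 5 h at 37 °C. CCF4 loading followed for 1 h at RT; 460/530 nm ratio gave %activity.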

A short description of assay [4]: Stat Signaling Pathway (AID 446).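 Further: ME-180 cervical cancer cells given 40 pM IL-6 alongside compound; SIE-controlled beta-lactamase reporter measured as 460/530 nm FRET emission ratio; on the % scale 0 is the no-effect control and ±100 the full control effect.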 The essentials:
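ME-180 SIE-bla cells; overnight plating; cpd + IL-6 40 pM, 5 h, 37 C; LiveBLAzer 2.5 h RT; 460/530 nm emission ratio. Normalized to 300 pM IL-6 and 125 nM JAK inhibitor controls.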

Assay [5] deals with Glucocorticoid receptor (Homo sapiens) (UniProt P04150). Nature of the assay: GR-GFP Redistribution (AID 450;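 active means compounds whose dose series gives a full or clear partial fitted curve of increased nuclear translocation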; further: potency means the concentration at half of the fitted maximal effect). To be noted: U2OS GR-GFP nuclear translocation, laser cytometry, 2 h.
The target is the same in assay [6]. Nature of the assay: GR-EFC Redistribution (AID 451; calls by dose curve; further: potency means the concentration at half of the fitted maximal effect). The note with it: CHO-K1 GR-EFC translocation, beta-gal luminescence, 2 h. Put shortly: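 CHO-K1 cells stably expressing nuclear-localized β-gal enzyme acceptor and GR fused C-terminally to the enzyme donor fragment; ligand-driven nuclear translocation restores β-gal by complementation. Compounds titrated up to 46 uM final, 2 h at 37 °C; luminescence read.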

The target in assay [7] is Mitogen-activated protein kinase 10 (Mus musculus) (UniProt Q61831). The experiment in a line: JNK3 AlphaScreen Assay (AID 530).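 Further: kinase came from lysate of stimulated human HepG2 cells; signal reports phosphorylation of biotinylated GST-cJun 1-79 at Ser73 with 10 µM ATP; on the % scale 0 is the no-effect control and ±100 the full control effect.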 The essentials:
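Inhibitors reduce antibody binding to phosphorylated biotin-cJun, lowering AlphaScreen luminescence. Lysates from HepG2 cells pre-activated by IL-1beta plus TNF-alpha supplied JNK3; compounds were titrated.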
Background: Bead proximity is the source of the signal in Alpha formats.

Assay [8] deals with 3',5'-cyclic-AMP phosphodiesterase 4B (Homo sapiens) (UniProt Q07343). Nature of the assay: qHTS Assay for Inhibitors of PDE-IV (AID 607; active means well fitted activation curve with a large enough effect in the main read-out, with a control signal flat, not every such curve was filed as active; further: % of control where 0% means no effect). Put shortly:
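ACTOne HEK293 cells carry a modified cAMP-gated CNG channel and express endogenous PDE4; plated 1000 cells/well, compounds up to 22.9 uM final. Membrane-potential dye fluorescence (ex 535/em 590) was read; parental cells received 10 uM forskolin + 100 uM RO 20-1724.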

The nature of assay [9]: qHTS Assay for Lipid Storage Modulators (AID 1519; calls by dose curve). The note with it: Drosophila S3 cells, BODIPY lipid droplet/cell ratio, laser cytometry, cells loaded with oleic acid; for activity change, negative = inhibition: at 25.7 µM (top of the series). Put shortly:
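Cells seeded at 5,000 per well were treated with compounds over a concentration series and loaded with oleic acid (400 uM, as added). Lipid droplet fluorescence (488 nm excitation, 500-530 nm channel) was read by laser-scanning cytometry and normalized to 20 uM Triacsin C.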
Background: qHTS replaces the single test concentration by a dilution series.

Assay [10] addresses Ubiquitin carboxyl-terminal hydrolase 1 (Homo sapiens) (UniProt O94782). The experiment in a line: Inhibitors of USP1/UAF1: Pilot qHTS (AID 504865; active means well fitted inhibition curve with a large enough effect;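 further: rhodamine fluorescence freed from ubiquitin-rhodamine substrate followed over time; top concentration of the series differs between compounds; on the % scale 0 is the no-effect control and ±100 the full control effect; nearly all actives have a fitted effect of over 35% in size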). Put shortly: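 Enzyme-free wells gave the negative control, while test wells held 1nM USP1/UAF1 preincubated with compound for 15 min at room temperature. Ub-Rho at 150nM final started the reaction, and fluorescence at 480/540 nm was recorded kinetically.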

For assay [11], the target named is Luciferin 4-monooxygenase (Photinus pyralis) (UniProt P08659). Nature of the assay: Biochemical firefly luciferase enzyme assay for NPC (AID 624030; active means well fitted inhibition curve with a large enough effect;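 further: purified P. pyralis luciferase at 10 nM with luciferin and ATP substrate; 0% = DMSO and -100% = full luciferase inhibition by PTC124 control; nearly all actives have a fitted effect of over 70% in size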). The essentials: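 Counter-screen for direct inhibition of the luciferase enzyme by approved-drug library compounds, run at 10 nM enzyme in 50 mM Tris acetate (final). Luminescence was read within 5 min of enzyme-buffer addition and normalized to PTC124 versus DMSO (0%).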

Assay [12] is described as follows: qHTS profiling for inhibitors of Plasmodium falciparum proliferation (AID 504749; active means well fitted inhibition curve with a large enough effect;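 further: 0% = DMSO vehicle and full inhibition = artemisinin control; nearly all actives have a fitted effect of over 60% in size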). To be noted: P. falciparum in erythrocytes, SYBR Green DNA, 72 h; at 28.7 µM (top of the series); parasite line B. The essentials: (§1)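 Parasite proliferation within erythrocytes, 72 h exposure. Endpoint: SYBR Green I fluorescence after overnight lysis at room temperature. Controls: 0.29 uM artemisinin, DMSO.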

Another assay has as its system C2A. The description is as above. The note with it: P. falciparum in erythrocytes, SYBR Green DNA, 72 h; series mostly up to 12.8 µM. Put shortly: as §1
For the next assay, the system named is CP191. The description is as above. The note with it: P. falciparum in erythrocytes, SYBR Green DNA, 72 h; series mostly up to 12.8 µM. Put shortly:
as §1

A further assay has as its system CP256. Described as above. The note with it: P. falciparum in erythrocytes, SYBR Green DNA, 72 h; series mostly up to 12.8 µM. The essentials:
as §1

The next assay has as its system CP262. The description is as above. To be noted: P. falciparum in erythrocytes, SYBR Green DNA, 72 h; series mostly up to 12.8 µM. Put shortly:
as §1

The subject of the next assay is CP268. The assay is described as above. To be noted: P. falciparum in erythrocytes, SYBR Green DNA, 72 h; series mostly up to 12.8 µM. The essentials:
as §1

For the next assay, the system named is JCK. The assay is described as above. The note with it: P. falciparum in erythrocytes, SYBR Green DNA, 72 h; series mostly up to 12.8 µM. The essentials: as §1
The next assay concerns SC27B. The assay is described as above. To be noted: P. falciparum in erythrocytes, SYBR Green DNA, 72 h; series mostly up to 12.8 µM. Put shortly:
as §1

Where [13] appears, read: measured here: cell count channel max response.
Setting [14] is: measured here: lipid channel max response.

Sequence of Glucocorticoid receptor (Homo sapiens) (P04150 whole entry, looked up, the tested form may be a part): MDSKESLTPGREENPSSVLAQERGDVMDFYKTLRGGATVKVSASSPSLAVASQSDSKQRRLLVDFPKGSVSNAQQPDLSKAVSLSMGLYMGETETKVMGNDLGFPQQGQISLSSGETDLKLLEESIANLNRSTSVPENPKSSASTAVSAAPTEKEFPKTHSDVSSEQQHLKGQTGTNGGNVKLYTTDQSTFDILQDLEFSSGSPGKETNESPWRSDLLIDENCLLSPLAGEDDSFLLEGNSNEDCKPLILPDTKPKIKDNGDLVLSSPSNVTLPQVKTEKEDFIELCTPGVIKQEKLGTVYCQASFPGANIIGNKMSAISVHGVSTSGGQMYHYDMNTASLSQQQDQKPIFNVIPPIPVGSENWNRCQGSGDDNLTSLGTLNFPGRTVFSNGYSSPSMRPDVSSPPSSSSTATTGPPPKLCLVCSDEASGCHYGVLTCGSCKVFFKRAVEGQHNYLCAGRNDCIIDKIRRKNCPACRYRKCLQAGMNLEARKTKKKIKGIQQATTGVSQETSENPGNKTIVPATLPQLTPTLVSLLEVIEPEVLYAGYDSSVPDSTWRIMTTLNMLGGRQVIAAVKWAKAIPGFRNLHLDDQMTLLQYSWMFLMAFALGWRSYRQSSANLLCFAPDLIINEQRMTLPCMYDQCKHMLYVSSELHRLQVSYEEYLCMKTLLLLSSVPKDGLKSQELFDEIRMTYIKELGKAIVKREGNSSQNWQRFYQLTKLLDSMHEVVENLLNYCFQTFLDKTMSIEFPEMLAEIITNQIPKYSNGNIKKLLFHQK
Sequence of Cytochrome P450 1A2 (Homo sapiens) (P05177 whole entry, looked up): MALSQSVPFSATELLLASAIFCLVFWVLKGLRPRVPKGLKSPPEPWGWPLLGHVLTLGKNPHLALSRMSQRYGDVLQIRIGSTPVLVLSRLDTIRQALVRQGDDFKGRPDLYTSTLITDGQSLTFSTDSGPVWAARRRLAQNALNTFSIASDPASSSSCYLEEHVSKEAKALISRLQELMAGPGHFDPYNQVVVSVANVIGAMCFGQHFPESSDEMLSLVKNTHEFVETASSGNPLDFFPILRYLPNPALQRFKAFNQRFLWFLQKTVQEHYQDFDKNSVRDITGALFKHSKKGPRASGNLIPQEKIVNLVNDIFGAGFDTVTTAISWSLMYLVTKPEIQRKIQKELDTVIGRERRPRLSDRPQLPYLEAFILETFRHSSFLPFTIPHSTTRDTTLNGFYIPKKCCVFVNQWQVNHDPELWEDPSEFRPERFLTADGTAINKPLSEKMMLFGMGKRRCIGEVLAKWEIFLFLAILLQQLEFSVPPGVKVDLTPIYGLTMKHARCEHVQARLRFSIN
Sequence of Ubiquitin carboxyl-terminal hydrolase 1 (Homo sapiens) (O94782 whole entry, looked up): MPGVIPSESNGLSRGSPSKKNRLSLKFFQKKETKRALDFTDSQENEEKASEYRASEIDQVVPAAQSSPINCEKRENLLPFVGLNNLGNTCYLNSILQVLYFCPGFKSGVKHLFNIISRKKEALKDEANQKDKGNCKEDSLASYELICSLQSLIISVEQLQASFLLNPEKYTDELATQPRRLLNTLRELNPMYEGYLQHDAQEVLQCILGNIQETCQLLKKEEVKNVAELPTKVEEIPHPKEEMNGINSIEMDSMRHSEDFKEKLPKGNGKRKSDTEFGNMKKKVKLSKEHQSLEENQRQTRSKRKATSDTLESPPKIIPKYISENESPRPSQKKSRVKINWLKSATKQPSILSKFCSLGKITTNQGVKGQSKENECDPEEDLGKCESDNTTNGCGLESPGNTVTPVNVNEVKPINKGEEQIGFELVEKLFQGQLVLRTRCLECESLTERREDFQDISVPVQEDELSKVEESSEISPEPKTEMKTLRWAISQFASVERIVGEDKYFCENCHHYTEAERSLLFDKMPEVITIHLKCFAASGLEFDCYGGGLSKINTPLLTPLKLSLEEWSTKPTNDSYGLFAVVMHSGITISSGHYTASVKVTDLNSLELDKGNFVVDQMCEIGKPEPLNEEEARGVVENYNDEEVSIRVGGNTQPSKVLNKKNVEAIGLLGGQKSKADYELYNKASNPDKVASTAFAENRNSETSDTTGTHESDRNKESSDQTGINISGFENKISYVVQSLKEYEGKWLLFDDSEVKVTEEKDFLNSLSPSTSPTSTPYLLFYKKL
Sequence of 3',5'-cyclic-AMP phosphodiesterase 4B (Homo sapiens) (Q07343 whole entry, looked up): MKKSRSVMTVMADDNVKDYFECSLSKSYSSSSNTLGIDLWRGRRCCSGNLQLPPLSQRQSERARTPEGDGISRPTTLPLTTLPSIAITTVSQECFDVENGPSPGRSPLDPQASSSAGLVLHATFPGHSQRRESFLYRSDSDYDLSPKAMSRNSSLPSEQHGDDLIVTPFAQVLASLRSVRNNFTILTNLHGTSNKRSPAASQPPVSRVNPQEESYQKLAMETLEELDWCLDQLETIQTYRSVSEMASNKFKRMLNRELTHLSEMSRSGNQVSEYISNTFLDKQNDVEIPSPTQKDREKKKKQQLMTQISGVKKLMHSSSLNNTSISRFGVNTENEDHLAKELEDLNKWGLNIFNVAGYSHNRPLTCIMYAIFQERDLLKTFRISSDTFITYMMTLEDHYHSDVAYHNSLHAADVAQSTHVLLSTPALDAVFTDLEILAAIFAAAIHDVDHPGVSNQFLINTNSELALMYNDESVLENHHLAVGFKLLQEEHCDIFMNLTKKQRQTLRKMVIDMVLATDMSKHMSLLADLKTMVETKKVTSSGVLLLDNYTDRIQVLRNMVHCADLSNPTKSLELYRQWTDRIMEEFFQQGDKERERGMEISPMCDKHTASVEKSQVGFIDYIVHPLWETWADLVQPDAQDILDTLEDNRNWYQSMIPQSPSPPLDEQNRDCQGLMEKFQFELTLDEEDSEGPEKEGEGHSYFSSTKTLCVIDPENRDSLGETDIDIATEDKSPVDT
Sequence of Luciferin 4-monooxygenase (Photinus pyralis) (P08659 whole entry, looked up): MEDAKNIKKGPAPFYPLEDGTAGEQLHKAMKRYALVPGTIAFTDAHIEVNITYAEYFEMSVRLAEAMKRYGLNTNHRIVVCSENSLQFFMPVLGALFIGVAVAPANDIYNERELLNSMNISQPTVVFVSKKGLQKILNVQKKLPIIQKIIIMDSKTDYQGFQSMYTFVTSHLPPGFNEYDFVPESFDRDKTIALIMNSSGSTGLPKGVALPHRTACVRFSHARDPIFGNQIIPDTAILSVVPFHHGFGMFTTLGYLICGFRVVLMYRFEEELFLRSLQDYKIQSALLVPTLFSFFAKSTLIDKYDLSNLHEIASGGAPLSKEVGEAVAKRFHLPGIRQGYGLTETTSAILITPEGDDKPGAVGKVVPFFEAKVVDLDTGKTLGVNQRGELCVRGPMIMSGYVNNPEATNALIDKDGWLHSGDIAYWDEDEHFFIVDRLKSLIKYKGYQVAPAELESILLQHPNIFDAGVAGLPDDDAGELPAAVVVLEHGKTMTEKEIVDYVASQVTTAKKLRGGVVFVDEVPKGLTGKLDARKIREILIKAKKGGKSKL

For `C=C1CC[C@H](O)C/C1=C/C=C1\CCC[C@]2(C)[C@H]1CC[C@H]2[C@@H](C)/C=C\[C@@H](C)C(C)C`, the call in [1], in assay [4] and in [8] was inactive. Moreover, the Potency result in [2], in [7] and in [10] was “inactive” throughout. The results for the activity change, negative = inhibition in assay [3] and in assay [9] were 1.42% (inactive) and 0.549% (inactive), respectively. Besides, the Potency in assay [5] and in assay [6] was > 20.6 µM (inactive) throughout. Also, the results for the max response in [9] (setting [13]) and in assay [9] (setting [14]) were -2.49% and -2.71%, respectively.
In the case of `CN1C(=O)C[C@H](c2ccccc2)C1=O`, the call in assay [1] and in [4] was inactive. Besides, the Potency result (in assay [2]; in [7]; in [10]; in assay [11]; with C2A; with CP191) was “inactive” in each case. Besides, the Potency result with CP256, with CP262, in the assay on CP268, with JCK and with SC27B was “inactive” throughout. The activity change, negative = inhibition in assay [3] is 35.9% (inactive); in assay [9] it was 0.325% (inactive). Moreover, the Potency in assay [5] and in assay [6] was > 20.6 µM (inactive) in each case. In addition, the max response is -28% in assay [9] (setting [13]) and -25.7% in assay [9] (setting [14]). In addition, in [12], the activity, negative = inhibition is -2.97% (inactive).
For `CN(C)/N=N\c1nc[nH]c1C(N)=O`, the result in assay [1], in [4] and in [8] was inactive. The Potency result in assay [2], in [7] and in assay [10] was “inactive” each time. Also, the activity change, negative = inhibition in assay [3] is 3.5% (inactive); in assay [9], 0.337% (inactive). Further, the Potency in assay [5] and in assay [6] was > 20.6 µM (inactive) each time. The max response in [9] (setting [13]) was 10.1%; in assay [9] (setting [14]), 7.48%.
Turning to `Nc1c2ccccc2nc2c(O)cccc12`, the result in assay [1], in assay [4] and in assay [8] was inactive. Moreover, the Potency in [2] is 6.31 µM (active); in assay [5], > 20.6 µM (inactive); in assay [6], > 20.6 µM (inactive). The activity change, negative = inhibition in assay [3] was -1.27% (inactive); in assay [9] it was -0.346% (inactive). Besides, the Potency result in assay [7] and in [10] was “inactive” throughout. Besides, the results for the max response in [9] (setting [13]) and in assay [9] (setting [14]) were -4.58% and -4.09%, respectively.
On to `C[C@]12C=CC(=O)C=C1CC[C@@H]1[C@H]3C[C@@H](O)[C@](O)(C(=O)CO)[C@@]3(C)C[C@H](O)[C@]12F`, for which the compound was classed as inactive in assay [1], in assay [4] and in [8]. The Potency result in assay [2], in assay [7] and in assay [10] was “inactive” each time. In addition, the activity change, negative = inhibition in assay [3] was 7.24% (inactive); in assay [9] it was -1.03% (inactive). Moreover, the Potency is 0.108 µM (active) in assay [5] and 0.0827 µM (active) in assay [6]. The max response in assay [9] (setting [13]) was 6.41%; in assay [9] (setting [14]) it was 6.57%.
Take `CC(=O)c1cc2ccccc2oc1=O`: the compound was classed as inactive in assay [1], in assay [4] and in assay [8]. The Potency in assay [2] is 0.2 µM (active); in assay [5], > 20.6 µM (inactive); in assay [6] it was > 20.6 µM (inactive). Moreover, the activity change, negative = inhibition in assay [3] is -3.16% (inactive); in assay [9], -3.99% (inactive). Further, the Potency entry in assay [7] and in [10] was “inactive” throughout. Further, the max response is -14% in [9] (setting [13]) and -18.4% in [9] (setting [14]).
Turning to `COc1c2c(nc3ccccc13)O[C@H]([C@@](C)(O)CO)C2`, the compound was called inactive in [1], in assay [4] and in assay [8]. For the same compound, the Potency in assay [2] is 12.6 µM (active); in assay [5] it was > 20.6 µM (inactive); in assay [6], > 20.6 µM (inactive). Moreover, the values for the activity change, negative = inhibition in assay [3] and in assay [9] were -17.9% (inactive) and 1.14% (inactive), respectively. For the same compound, the Potency result in assay [7] and in [10] was “inactive” throughout. The figures for the max response in [9] (setting [13]) and in assay [9] (setting [14]) were -17.8% and -15.2%, respectively.
